About 2,100 (0.62%) of roughly 340,000 compounds were called active.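 Rule for the calls: active = first-screen hits whose inhibition reached a set limit at any dose in the follow-up dose series; inconclusive = inhibition above the set first-screen limit but never retested; inactive = the rest.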 Only a sample is shown. Measured potencies and affinities stand elsewhere.
biological target: Rac GTPase-activating protein 1 (Homo sapiens) (UniProt Q9H0H5); assay: blockers of MgcRacGAP-driven Rac1 GTP hydrolysis – biochemical, ADP Hunter fluorescence, primary and confirmatory, confirmation (AID 624330); conditions: MgcRacGAP-stimulated Rac1 GTP hydrolysis, at 30 µM, stronger effect = higher value, GST-tagged Rac1 F28L mutant substrate;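 note: fluorescence reports GDP produced by GAP-driven GTP hydrolysis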
Sequence (Q9H0H5 whole entry, looked up): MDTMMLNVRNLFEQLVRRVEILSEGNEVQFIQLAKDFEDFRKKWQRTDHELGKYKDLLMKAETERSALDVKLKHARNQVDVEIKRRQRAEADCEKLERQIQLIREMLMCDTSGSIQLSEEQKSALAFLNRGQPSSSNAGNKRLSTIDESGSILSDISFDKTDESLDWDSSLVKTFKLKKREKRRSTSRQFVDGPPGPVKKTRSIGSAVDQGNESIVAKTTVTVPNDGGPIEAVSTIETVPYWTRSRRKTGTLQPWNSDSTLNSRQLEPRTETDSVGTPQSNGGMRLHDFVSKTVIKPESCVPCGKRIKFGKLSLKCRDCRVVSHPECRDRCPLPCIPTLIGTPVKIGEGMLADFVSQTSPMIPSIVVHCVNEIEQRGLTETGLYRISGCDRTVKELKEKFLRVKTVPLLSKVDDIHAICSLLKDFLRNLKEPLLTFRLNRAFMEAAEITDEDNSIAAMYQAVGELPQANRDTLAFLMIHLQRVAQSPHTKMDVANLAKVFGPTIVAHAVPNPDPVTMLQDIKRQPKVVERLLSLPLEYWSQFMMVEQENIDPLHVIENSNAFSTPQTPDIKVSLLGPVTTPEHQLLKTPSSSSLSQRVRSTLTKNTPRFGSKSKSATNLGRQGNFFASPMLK

inhibition, inactive:
CCCC(=O)Nc1ccc(C(=O)COC(=O)C2CC2)cc1 6.42%, Cc1cc(C)c(C(=O)N2CCCC(CNC(=O)C3(c4ccc(Cl)cc4)CC3)C2)c(=O)[nH]1 (stereo unspecified) 6.3%, CNC(=O)c1ccc(CN(C)C(=O)c2cccc(S(=O)(=O)N3CCc4ccccc4C3)c2)cc1 15.5%, COc1ccc2[nH]c(C(=O)N/N=C/c3ccc(OC)c(O)c3)cc2c1 26.2%, O=C(N/N=C/c1ccc(F)cc1)c1cc[n+]([O-])cc1 2.39%, COc1ccc(/C=N/NC(=O)c2cc3cc(OC)c(OC)cc3[nH]2)cc1 10.7%, O=C(N/N=C/c1ccncc1)c1ccc(-n2cccc2)cc1 -9.21%, COc1ccc(/C=N/NC(=O)c2ccc(C)cc2)cc1CN1CCN(c2ccc(F)cc2)CC1 11.1%, COc1cc(/C=N/NC(=O)c2cc[n+]([O-])cc2)cc(OC)c1OC 7.29%, COc1ccc(/C=N\NC(=O)c2cc(O)c(O)c(O)c2)cc1CN1CCN(c2ccc(F)cc2)CC1 -36.7%, COc1cc(C(=O)N/N=C/c2ccc3c(c2)c2ccccc2n3C)ccc1O 22.2%, Cc1onc(-c2c(Cl)cccc2Cl)c1C(=O)N(C)Cc1ccccc1 12.4%, CC(=O)N1CCN(c2ccc(NC(=O)c3ccco3)cc2Cl)CC1 8.65%, Cc1sc2nc(SCC(=O)N3CCN(CCO)CC3)n(-c3ccccc3)c(=O)c2c1C 6.94%, CCC(Oc1cc(Cl)ccc1Cl)C(=O)NN1C(=O)C2C3CCC(C3=C(C)C)C2C1=O (stereo unspecified) 4.3%, CCCCCCN1C[C@H](n2cc(COC(=O)c3ccccc3)nn2)[C@@H](O)C[C@@H]1c1ccc(C)cc1 2.5%, O=C(Nc1ccc(Cl)cc1)N[C@@H]1c2c(ccc3ccccc23)OC[C@@H]1CO -2.15%, COC(=O)c1c(-c2ccccc2)csc1NC1=NS(=O)(=O)c2ccccc21 -0.52%, COc1ccc(/C=N/NC(=O)c2[nH]nc3c2CCc2ccccc2-3)cc1OC 11.3%, COc1ccc(/C=N/NC(=O)C(=O)Nc2ccccn2)cc1OC 13.3%, COc1ccccc1/C=N/NC(=O)c1cccc(NC(=O)c2ccccc2C)c1 6.03%, COc1cc(OC)c(OC)cc1/C=N/NC(=O)c1ccc(CSc2nc(C)cc(C)n2)cc1 8.78%, COc1ccc(/C=N/NC(=O)c2ccc(CSc3nc(C)cc(C)n3)cc2)c(OC)c1OC 5.29%, C=CCOc1ccc(/C=N/NC(=O)C(=O)Nc2ccccn2)cc1OC -2.52%, COc1cc(/C=N/NC(=O)c2cccc(NC(=O)c3ccccc3Cl)c2)ccc1O 28.3%, COc1ccc(OC)c(/C=N/NC(=O)c2[nH]nc3c2CCc2ccccc2-3)c1 -0.52%, C[C@@H]1CN([C@@H](C)CO)C(=O)CCCn2cc(nn2)CO[C@H]1CN(C)S(=O)(=O)c1ccc(Oc2ccccc2)nc1 15.5%, C[C@@]12C(=O)Nc3cc(Cl)ccc3C(=O)N1[C@H]1c3cc(Br)ccc3OC[C@@H]1[C@@H]2c1ccccc1 11.9%, O=C(c1cc2nc(-c3ccc(F)cc3)cc(C(F)(F)F)n2n1)N1CCOCC1 10.3%, CCN1C(=O)[C@H]2[C@H]3CN=C(SCc4ccc(C(=O)OC)cc4)N3[C@@](CC)(C(=O)OC)[C@H]2C1=O 6.61%, O=C(Nc1ccc2nc(-c3cccnc3)[nH]c2c1)c1ccccc1F 5.15%, O=C(O)C1CC(c2ccc(F)cc2)=NO1 (stereo unspecified) 1.2%, CC(C)[C@H](NC(=O)OCc1ccccc1)C(=O)OCC(=O)NC1CCCCC1 10.6%, Cc1nonc1CN(C)C(=O)CC1C(=O)NCCN1Cc1ccccc1F (stereo unspecified) 2.81%, COc1ccc(OCCn2cc(/C=N/NC(=O)c3ccncc3)c3ccccc32)cc1 4.18%, CC(/C=C/c1ccc(O)cc1)=NNc1ccccc1 31.4%, COc1cc(/C=N/Nc2ccc(C(=O)O)cc2)cc(OC)c1OC -9.42%, COc1cc(/C=C/C(=O)CC(=O)/C=C/c2ccc(O)c(OC)c2)ccc1O 27.8%, Cc1ccc(OCCn2cc(/C=N/NC(=O)c3ccncc3)c3ccccc32)cc1 -10.1%, COc1ccc(/C=N/Nc2ccc(C(=O)O)cc2)cc1OC 12.8%, CCN(CC)c1ccc(/C=N/NC(=O)c2c[nH]c3ccccc23)cc1 30.9%, CCN(CC)c1ccc(/C=N\NC(=O)c2cccc3cc[nH]c23)cc1 21.1%, CN(C(=O)c1cccc(NC(=O)Cc2ccc(NC(=O)C3CCCN(S(=O)(=O)c4cccc([N+](=O)[O-])c4)C3)cc2)c1)C1CCCCC1 (stereo unspecified) 3.08%, O=C(COc1ccc(Cl)cc1)NCc1nnc(SCC(=O)N2CCCc3ccccc32)o1 2.68%, COc1ccc(-c2nnc(NC(=O)Cc3ccccc3)o2)cc1 7.81%, COc1ccc(CN2CCOCCOCCOCC2)cc1 0.62%, C=CCn1c(=O)c2ccccc2n2c(SCC(=O)NCCc3ccccc3)nnc12 6.1%, CC(C)n1nc(C(=O)NCCc2ccc(S(N)(=O)=O)cc2)c2ccccc2c1=O 0.38%, COc1ccc(CN2C(=O)c3ccccc3C2=O)cc1C(=O)OCC(=O)NC1CCCCC1 7.94%, c1ccc2cc(CNCc3cccc4ccccc34)ccc2c1 13%, O=C(COC(=O)CN1CCSC1=O)Nc1ccc(F)cc1Cl 2.57%, O=C(NCC1COc2ccccc2O1)c1ccc(NC(=O)C2CCCO2)cc1 (stereo unspecified) 10.6%, Cc1nnc(NC(=O)CCn2c(=O)oc3ccccc32)s1 4.88%, C=CCSc1ncccc1C(=O)NCCc1ccc(Cl)cc1 10.4%, COc1ccc(/C=N/NC(=O)C2(O)c3ccccc3-c3ccccc32)cc1 6.06%, O=C(N/N=C/c1ccccc1O)C1(O)c2ccccc2-c2ccccc21 8.51%, COc1ccccc1N(CC(=O)Nc1ccc(Cc2ccncc2)cc1)S(=O)(=O)c1ccccc1 0.87%, COc1ccc(C(=O)Nc2ccc3c(c2)n(C)c(=O)n3C)cc1OC 3.94%, CCS(=O)(=O)N1CCN(C2CCC(C)CC2)CC1 (stereo unspecified) 17.9%, CC1CCC(N2CCN(S(=O)(=O)Cc3ccccc3)CC2)CC1 (stereo unspecified) 7.86%, CCS(=O)(=O)N1CCN(C2Cc3ccccc3C2)CC1 13.9%, O=S(=O)(Cc1ccccc1)N1CCN(C2Cc3ccccc3C2)CC1 9.97%, Nc1cc2c(cc1Br)-c1ccccc1C2=NO 7.06%, COc1ccc(-c2nn(-c3ccccc3)cc2/C=N/Nc2ccc(Cl)c(C(=O)O)c2)cc1OC 13.5%, N#Cc1c(-c2ccccc2)nc(N2CCN(Cc3ccccc3)CC2)[nH]c1=O 0.49%, O=C(/C=C/c1cn(-c2ccccc2)nc1-c1cccnc1)NCCN1CCOCC1 11.7%, O=c1oc2cc(O)ccc2cc1-c1ccccc1 15.9%, O=C(O)c1cc2ccc(O)cc2oc1=O 4.89%, O=C(CCCc1nc2ccccc2s1)NC(c1ccccc1)c1ccccc1 6.29%, O=C(CN1N=C(c2ccccc2)CCC1=O)NCc1ccccc1 6.27%, COc1cc(CN(C)C(=O)C(=O)c2c[nH]c3ccccc23)ccc1O 8.17%, O=C(c1cc(-c2ccc(Cl)c(Cl)c2)on1)N1CCN(c2ccccc2)CC1 4.94%, COc1cc(NC(=O)c2cccs2)c(OC)cc1NC(=O)c1cccs1 4.2%, COc1ccc(NC(=O)c2cccs2)cc1 8.32%, COc1ccc(NC(=O)c2ccc(NC(=O)c3cccs3)cc2)cc1 2.51%, COc1ccccc1NC(=O)c1cccs1 0.52%, O=C(c1ccco1)N1CCc2ccccc21 3.81%, COCC(C)n1c(C)cc(C(=O)CSc2ncccn2)c1C (stereo unspecified) 8%, CN(CC1COc2ccccc2O1)C(=O)Cn1cc(C(F)(F)F)ccc1=O (stereo unspecified) 0.56%, NC(=O)C1CCN(Cc2cccc(OCc3ccccc3)c2)CC1 21.4%, CCN(CC)C(=O)C1CCN(Cc2ccc(OCc3ccccc3)cc2)CC1 15.5%, CCCCN(C)C(=O)C1CCN(CCCc2ccccc2)CC1 21.2%, CCN(CC)C(=O)C1CCN(Cc2cccc(OCc3ccccc3)c2)CC1 19.6%, CCCCN(C)C(=O)C1CCN(Cc2cccnc2)CC1 27.6%, NC(=O)C1CCN(Cc2ccc(OCc3ccccc3)cc2)CC1 21.3%, CCc1c(O)nc(SCC(=O)N2CCOCC2)n(-c2ccccc2)c1=O 9.22%, Cc1cc(NC(=O)COC(=O)CNC(=O)c2cccs2)c([N+](=O)[O-])cc1C 10.5%, O=C1OC(c2ccc(F)cc2)=N/C1=C\c1ccc(Br)o1 12.2%, NC(=O)CC(NC(=O)c1ccccc1)c1ccc(N2CCN(c3ccccn3)CC2)c([N+](=O)[O-])c1 (stereo unspecified) 6.77%, CC(C)CCNC(=O)CCCCn1c(=O)[nH]c2ccsc2c1=O 1.12%, CCn1cc(C(=O)NC2CCCCC2)c(=O)c2ccc(C)nc21 6.08%

Reference: PubChem BioAssay AID624330 (Southern Research Specialized Biocontainment Screening …, 2012)
